Hit rate of the full screen: of about 39,000 compounds, about 3,300 (8.5%) were called active. What follows is part of a selection rich in actives, with near analogues and random picks from the rest.
system: HepG2; assay: cytotoxicity call (relative viability < 0.9); settings: 10 µM

| Structure (SMILES) | cytotoxicity call |
| --- | --- |
| C[C@H]1CN([C@@H](C)CO)C(=O)Cc2cc(NC(=O)Nc3cccc4ccccc34)ccc2O[C@@H]1CN(C)Cc1ccc(C(F)(F)F)cc1 | inactive |
| CN(C)CC(=O)N[C@H]1CC[C@H](CCNS(=O)(=O)c2ccccc2)O[C@@H]1CO | inactive |
| C[C@H]1CN([C@@H](C)CO)C(=O)Cc2cc(NC(=O)Nc3ccc(F)cc3)ccc2O[C@H]1CN(C)Cc1ccc(Oc2ccccc2)cc1 | active |
| COc1ccc(N2C(=O)C[C@@H](c3ccc(Br)cc3)[C@H]2C(=O)Nc2cccc3cccnc23)cc1 | inactive |
| C[C@H]1CCCCO[C@H](CN(C)Cc2ccc(Cl)c(Cl)c2)[C@@H](C)CN([C@@H](C)CO)C(=O)c2cc(NC(=O)CCC(F)(F)F)ccc2O1 | inactive |
| C[C@H](CO)N1C[C@H](C)[C@H](CN(C)S(=O)(=O)c2cn(C)cn2)Oc2c(NS(=O)(=O)c3cn(C)cn3)cccc2C1=O | inactive |
| CN(C)CC(=O)N[C@@H]1C=C[C@H](CC(=O)NCCN2CCCCC2)O[C@H]1CO | inactive |
| Cc1noc(C)c1NC(=O)Nc1cccc2c1O[C@@H](CN(C)S(C)(=O)=O)[C@H](C)CN([C@H](C)CO)C2=O | inactive |
| N=C(N)c1ccc(OCCCCCOc2ccc(C(=N)N)cc2)cc1.O=S(=O)(O)CCO.O=S(=O)(O)CCO | active |
| O=C(Nc1ccc(C(F)(F)F)cc1)Nc1ccc2c(c1)[C@@H]1C[C@@H](CC(=O)N3CCc4ccccc4C3)O[C@H](CO)[C@@H]1O2 | active |
| COc1cc(C=O)ccc1O | active |
| Cc1ccc(S(=O)(=O)Nc2ccc3c(c2)CC(=O)N([C@@H](C)CO)C[C@@H](C)[C@H](CN(C)Cc2ccc(C(F)(F)F)cc2)O3)cc1 | inactive |
| C=CCOC(=O)[C@@H]1[C@H]2C(=O)O[C@H](c3ccccc3)[C@H](c3ccccc3)N2[C@H](c2ccc(OCCOC(=O)NCCCCCC(=O)NO)cc2)[C@]12C(=O)Nc1ccccc12 | inactive |
| NC(=O)NCC#Cc1ccc2c(c1)[C@]1(C(=O)N2)[C@H](c2ccccc2OCCO)N2[C@H](c3ccccc3)[C@H](c3ccccc3)OC(=O)[C@H]2[C@@H]1C(=O)O | inactive |
| C[C@H]1CCCCO[C@@H](CN(C)C(=O)Nc2ccc(F)cc2)[C@@H](C)CN([C@@H](C)CO)C(=O)c2cc(NS(=O)(=O)c3ccc(Cl)cc3)ccc2O1 | inactive |
| COc1ccc(NC(=O)Nc2ccc3c(c2)C(=O)N([C@H](C)CO)C[C@H](C)[C@H](CN(C)Cc2ccc4c(c2)OCO4)OCCCC[C@@H](C)O3)cc1 | inactive |
| CC(C)NC(=O)Nc1ccc2c(c1)CC(=O)N([C@H](C)CO)C[C@@H](C)[C@H](CN(C)S(=O)(=O)c1ccccc1)O2 | inactive |
| C[C@H]1CN([C@@H](C)CO)C(=O)c2cc(-c3cccc(C(=O)N(C)C)c3)cnc2O[C@H]1CN(C)C(=O)Cc1ccccn1 | inactive |
| C[C@H]1CCCCO[C@H](CN(C)S(=O)(=O)c2ccccc2)[C@@H](C)CN([C@@H](C)CO)C(=O)c2cc(NC(=O)C3CCCCC3)ccc2O1 | inactive |
| COc1ccc(S(=O)(=O)N(C)C[C@H]2Oc3ccc(NS(=O)(=O)c4cccs4)cc3C(=O)N([C@@H](C)CO)C[C@H]2C)cc1 | inactive |

| Structure (SMILES) | cytotoxicity call |
| --- | --- |
| COc1ccc(S(=O)(=O)Nc2ccc3c(c2)C(=O)N([C@H](C)CO)C[C@H](C)[C@H](CN(C)C(=O)Nc2ccc(F)cc2)OCCCC[C@@H](C)O3)cc1 | inactive |
| C[C@H]1CN([C@@H](C)CO)C(=O)c2c(c3ccccc3n2C)-c2ccccc2CO[C@H]1CN(C)S(=O)(=O)c1ccc(C(F)(F)F)cc1 | inactive |
| COc1ccc(-c2csc(C(C#N)=C3CCCCC3)n2)cc1 | inactive |
| CNCc1cc(C)nn1C | inactive |
| C[C@@H]1CN([C@@H](C)CO)S(=O)(=O)c2ccc(C3=CCCC3)cc2O[C@@H]1CN(C)C(=O)Cc1ccncc1 | inactive |
| Cc1noc(C)c1NC(=O)N(C)C[C@@H]1OCCCC[C@H](C)Oc2ccc(NS(=O)(=O)c3ccccc3)cc2C(=O)N([C@@H](C)CO)C[C@H]1C | inactive |
| COc1ccc(S(=O)(=O)Nc2ccc3c(c2)C(=O)N([C@H](C)CO)C[C@H](C)[C@H](CN(C)C(=O)Nc2ccc(C(F)(F)F)cc2)OCCCC[C@@H](C)O3)cc1 | inactive |
| C[C@H]1CN([C@@H](C)CO)C(=O)c2cc(NC(=O)Nc3ccc(C(F)(F)F)cc3)ccc2O[C@H]1CN(C)Cc1ccc(C(F)(F)F)cc1 | inactive |
| O=C(C[C@@H]1CC=CCC[C@H](Cc2ccc(F)cc2)C(=O)OC[C@H](Cc2c[nH]c3ccccc23)NC1=O)N[C@@H](CO)Cc1ccccc1 | inactive |
| CCNC(=O)c1cc2c(c(-c3cccc(-c4cc5ccccc5o4)c3)n1)[C@@H](CCO)N(C(=O)NC(C)C)C2 | inactive |
| CCOc1ccc(C(=O)Nc2ccc(S(=O)(=O)N3CCCC[C@@H]3c3cccnc3)cc2)cc1OCC | inactive |
| C[C@H](CO)N1C[C@H](C)[C@@H](CN(C)S(=O)(=O)c2ccc(F)cc2)Oc2cc(C#Cc3ccc(F)cc3)ccc2S1(=O)=O | inactive |
| C[C@@H]1CN([C@@H](C)CO)C(=O)c2cccc(NS(=O)(=O)c3cn(C)cn3)c2O[C@@H]1CN(C)Cc1ccc(C(=O)Nc2ccccc2N)cc1 | inactive |
| C[C@H]1CCCCO[C@@H](CN(C)C(=O)Nc2ccc(C(F)(F)F)cc2)[C@@H](C)CN([C@@H](C)CO)C(=O)c2cc(NC(=O)c3ccccc3)ccc2O1 | inactive |
| COc1ccc(-c2cnc3c(c2)C(=O)N([C@@H](C)CO)C[C@@H](C)[C@H](CN(C)C(=O)Cc2ccccn2)O3)cc1 | inactive |
| C[C@@H]1CCCCO[C@H](CN(C)Cc2ccccc2)[C@H](C)CN([C@H](C)CO)C(=O)c2cc(NC(=O)Cc3ccccc3)ccc2O1 | inactive |
| O=C(C=Cc1ccccc1)c1ccc(O)cc1 | active |
| C[C@@H]1CN([C@@H](C)CO)C(=O)c2cccc(NC(=O)Nc3ccccc3)c2O[C@H]1CN(C)Cc1ccc(-c2ccccc2)cc1 | inactive |
| C[C@@H]1CN([C@@H](C)CO)C(=O)Cc2cc(NC(=O)Nc3ccc(F)cc3)ccc2O[C@@H]1CN(C)CC1CCCCC1 | active |

Reference: the antibiotic and cytotoxicity screens of Wong et al. (2023)
